FEN1 inhibitor – qHTS Assay for the Inhibitors of Human Flap endonuclease 1 (FEN1). Recombinant FEN1 flap cleavage, fluorescence, 15 min. Potency, µM (titrated, usually from 114 µM), usual class: inhibitors. 0.35% of 390,000 active; further: nearly all actives have a fitted effect of over 65% in size
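FEN1 at 10 nM preincubated with compounds 15 min at room temperature, then flap DNA substrate added at 50 nM final. Signal read at 0 and 15 min; concentration-response fitted with four-parameter Hill equation.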
POLB inh – qHTS Assay for Inhibitors of DNA Polymerase Beta; P06746; Pol beta primer extension/strand displacement, fluorescence kinetic; Potency, µM (series often up to 114 µM), hits mostly inhibitors; 1.3% of 340,000 active
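Kinetic readout of DNA synthesis with strand displacement by Pol beta. Compound and 10 nM enzyme sit 15 min at room temperature; 50 nM substrate starts the reaction, read immediately and at 10 min.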
Pol eta inh-1 – qHTS for Inhibitors of Polymerase Eta; DNA polymerase eta (Homo sapiens), Q9Y253; recombinant Pol eta, fluorescent DNA replication assay; Potency, µM (highest dose often 114 µM), most hits filed as inhibitors; 1.2% of 390,000 active; AID 588591, 2011
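Pol eta at 10 nM preincubated with compounds 15 min at room temperature; reaction started with fluorescent substrate (50 nM final) and read kinetically at 0 and 10 min.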
TDP1 block – qHTS Assay for Inhibitors of Tyrosyl-DNA Phosphodiesterase (TDP1); Potency, µM (top dose mostly 130 µM), most hits filed as inhibitors; Tyrosyl-DNA phosphodiesterase 1 (Homo sapiens), Q9NUW8; recombinant TDP1, AlphaScreen DNA substrate cleavage; 0.28% of 350,000 active; AID 485290, 2010; further: nearly all actives have a fitted effect of over 40% in size
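Signal: AlphaScreen proximity between streptavidin donor and anti-FITC acceptor beads on intact substrate. Reaction: Tdp1 1 nM, substrate 15 nM final, 5 min RT after 15 min compound preincubation.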
Pol kappa inh-1 – qHTS for Inhibitors of Polymerase Kappa; purified Pol kappa, fluorescent DNA synthesis assay, 10 min; 0.53% of 400,000 active; AID 588579, 2011; Potency, µM (top dose mostly 107 µM), actives largely listed as inhibitors
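10 nM Pol kappa was preincubated with compounds for 15 min at room temperature. Reaction started with 50 nM (final) substrate. Fluorescence read kinetically at 0 and 10 min.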
POLI inh – qHTS for Inhibitors of Polymerase Iota; Potency, µM (series often up to 115 µM), most hits filed as inhibitors; Pol iota fluorescent replication assay, 10 min; 1% of 390,000 active
Target sequence (Q9UNA4 whole entry, looked up): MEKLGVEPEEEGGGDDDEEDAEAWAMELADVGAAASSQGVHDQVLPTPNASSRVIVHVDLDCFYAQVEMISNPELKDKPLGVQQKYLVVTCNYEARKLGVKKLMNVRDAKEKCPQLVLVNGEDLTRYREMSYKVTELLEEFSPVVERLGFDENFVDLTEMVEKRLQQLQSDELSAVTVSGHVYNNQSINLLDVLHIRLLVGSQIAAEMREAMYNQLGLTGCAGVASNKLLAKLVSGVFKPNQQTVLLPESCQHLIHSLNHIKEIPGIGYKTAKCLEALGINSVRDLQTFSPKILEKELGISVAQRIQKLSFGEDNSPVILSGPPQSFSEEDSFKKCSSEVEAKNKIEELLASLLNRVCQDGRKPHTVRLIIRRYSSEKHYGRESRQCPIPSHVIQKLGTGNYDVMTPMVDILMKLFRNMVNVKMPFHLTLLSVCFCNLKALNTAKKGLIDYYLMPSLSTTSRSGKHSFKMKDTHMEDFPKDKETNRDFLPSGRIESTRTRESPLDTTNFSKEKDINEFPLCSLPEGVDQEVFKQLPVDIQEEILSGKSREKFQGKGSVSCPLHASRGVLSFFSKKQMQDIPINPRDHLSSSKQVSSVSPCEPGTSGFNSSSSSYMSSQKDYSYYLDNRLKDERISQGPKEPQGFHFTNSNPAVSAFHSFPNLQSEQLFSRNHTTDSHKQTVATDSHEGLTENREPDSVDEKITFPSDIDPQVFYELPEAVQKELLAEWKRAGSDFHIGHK
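Pol iota at 10 nM preincubated 15 min with compounds at room temperature; reaction started with fluorescent substrate, 50 nM final. Fluorescence read kinetically at 0 and 10 min; buffer-only wells as negative control.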
TbPGK inh – qHTS for inhibitors of Phosphogylcerate Kinase: Hit Validation Screen; 79% of 500 active; Potency, µM (titrated, usually from 57.5 µM), actives largely listed as inhibitors; TbPGK coupled GAPDH assay, Kinase-Glo luminescence; shares compounds with Pol kappa inh-1; further: nearly all actives have a fitted effect of over 65% in size
POLI cherry-pick – qHTS for Inhibitors of Polymerase Iota: Confirmatory Assay for Cherry-picked Compounds | shares compounds with Pol kappa inh-1 | Pol iota primer extension, TAMRA/BHQ fluorescence | Potency, µM, most hits filed as inhibitors | 77% of 1,500 active | AID 720496, 2013
Pol kappa inh-2 – qHTS for Inhibitors of Polymerase Kappa: Confirmatory Assay for Cherry-picked Compounds. Potency, µM, usual class: inhibitors. AID 720501, 2013. purified Pol-kappa, fluorescent strand-displacement substrate. shares compounds with Pol eta inh-1. 76% of 920 active
Pol eta inh-2 – qHTS for Inhibitors of Polymerase Eta: Confirmatory Assay for Cherry-picked Compounds. shares compounds with Pol eta inh-1. Pol eta primer extension, TAMRA/BHQ fluorescence, 10 min. Potency, µM, hits mostly inhibitors. 64% of 2,600 active
Hits are given with their value; 0 = inactive; ? = inconclusive; - = no result given; [ ] = dose if it differs, or a comment. The list is not random: actives were taken first. Their share in the collection is about 2.4%. The call rests on the fitted dose curve; in most records, active means well fitted curve in the direction sought with a large enough effect; inconclusive means small, poorly fitted or top-dose-only effect, or another doubt; inactive means no such curve, though single readings can be large; an effect the other way counts as inactive or inconclusive.

SMILES	FEN1 inhibitor	POLB inh	Pol eta inh-1	TDP1 block	Pol kappa inh-1	POLI inh	POLI cherry-pick	Pol eta inh-2	others
O=C(NCc1cccc(CNC(=O)C(=O)NCc2ccco2)c1)C(=O)NCc1ccco1	0	22µM	28µM	0	0	?	67	76	Pol kappa inh-2=?
CCOc1cc(/C=N/N=C2/NC(=O)C(CC(=O)O)S2)ccc1OCc1ccc(Cl)cc1Cl (stereo not given)	?	22µM	32µM	20µM	?	?	75	76	Pol kappa inh-2=75
CC(NC(=O)C1CCN(C(=O)c2ccc(-n3ccc4ccccc43)s2)CC1)c1ccccc1 (stereo not given)	0	0	0	0	0	0	-	-
Cc1ccc(NS(=O)(=O)c2ccc(/C=C/C(=O)O)cc2)cc1Cl	0	0	0	0	0	0	-	-
COc1ccccc1CCC(=O)O	0	-	-	-	0	0	-	-
CCOc1ccc(S(=O)(=O)Nc2ccc3oc(C)c(C(=O)OCCOC)c3c2)cc1	0	0	0	0	0	0	-	-
CNc1ccc(/C=C2\C=Cc3ccccc32)cc1I	0	-	-	-	0	0	-	-
COc1ccc(C2c3c(n(C)c4ccccc34)C(=O)N2CC(=O)Nc2cccc(F)c2)cc1 (stereo not given)	0	0	0	0	0	0	-	-
COc1ccc(C(=O)c2ccsc2N)cc1	0	0	0	-	0	0	-	-
Cc1ccc(C)n1-c1cccc(-c2nn[nH]n2)c1	-	-	-	-	-	-	-	?
O=C(NCc1ccco1)c1cccc2c1C(=O)c1ccc(/C=C/c3ccccc3)cc1S2(=O)=O	?	-	14µM	32µM	?	25µM	42	38	Pol kappa inh-2=19
O=S(=O)(c1ccc2c(c1)OCCO2)N1CCN(S(=O)(=O)c2c(F)ccc(O)c2F)CC1	-	-	-	0	-	-	-	-
COc1cccc(NC(=O)CN(C)C(=O)c2cc(-c3ccco3)nc3ccccc23)c1	0	-	?	0[0.505 µM]	?	35µM	38	30

Screening data: PubChem BioAssay, National Center for Advancing Translational Sciences (NCATS)
